Measurements: PubChem BioAssay (NCI)
Values joined by “and” are separate entries in the source; they are usually repeats but may differ in a detail not shown here. Equal entries are not always repeated. This is part of a sample that, as a whole, favours compounds with a hit. Of some 83,000 tested, about 20% had one in any assay.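 Cells were grown in 96-well plates and exposed to the test compound at a single concentration for 48 hours; results are reported as percent growth, with values below 10 considered active.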 Active and inactive are the calls of the source.

Key:
Assay in all cases: NCI-60 one-dose screen, 48 h (100 = growth as untreated, 0 = no growth, -100 = all killed)
Settings in all cases: 10 µM unless noted
T-47D breast = system: T-47D breast
BT-549 breast = system: BT-549 breast
MDA-MB-435 melanoma = system: MDA-MB-435 melanoma
SW-620 colon = system: SW-620 colon
MCF7 breast = system: MCF7 breast
HCT-116 colon = system: HCT-116 colon
HCC-2998 colon = system: HCC-2998 colon
KM12 colon = system: KM12 colon

| SMILES | growth (T-47D breast) | growth (BT-549 breast) | growth (MDA-MB-435 melanoma) | growth (SW-620 colon) | growth (MCF7 breast) | growth (HCT-116 colon) | growth (HCC-2998 colon) | growth (KM12 colon) |
| --- | --- | --- | --- | --- | --- | --- | --- | --- |
| NNCCc1ccccc1 | 106% (inactive) and 95.2% (inactive) | 103% (inactive) and 107% (inactive) | 109% (inactive) and 97.2% (inactive) | 106% (inactive) and 94.6% (inactive) | 98.5% (inactive) and 86.6% (inactive) | 103% (inactive) and 93.5% (inactive) | 110% (inactive) and 98.5% (inactive) | 111% (inactive) and 99.5% (inactive) |
| C=C(C)[C@@H]1CC[C@]2(C)[C@H](CC(=O)N[C@H]3[C@@H]4C[C@](C)(C(=O)OC)CC[C@]4(C)CC[C@]32C)[C@@]1(C)CCC#N | 63.6% (inactive) | 72.1% (inactive) | 87.8% (inactive) | 93% (inactive) | 73.8% (inactive) | 72.2% (inactive) | 100% (inactive) | 79.6% (inactive) |
| O=C(/C=C/C12c3ccccc3C(c3ccccc31)C1C(=O)NC(=O)C12)c1ccncc1 (centres undefined) | -4.38% (active) | 15.7% (inactive) | 9.93% (active) | 13.4% (inactive) | 3.34% (active) | -16.5% (active) | 88.2% (inactive) | 7.72% (active) |
| O=C(CC1(O)C(=O)Nc2ccc(Br)cc21)c1ccc(Cl)cc1 (centres undefined) | 84.4% (inactive) | 99.9% (inactive) | 109% (inactive) | 99% (inactive) | 98% (inactive) | 98% (inactive) | 104% (inactive) | 99.5% (inactive) |
| Cc1nc2sc(C(=O)Nc3cccc(Cl)c3C)c(N)c2cc1C(O)c1ccccc1 (centres undefined) | 44.5% (inactive) | 40.9% (inactive) | 4.87% (active) | 24.1% (inactive) | 16.2% (inactive) | 8.63% (active) | 13.4% (inactive) | 10.5% (inactive) |
| CCOC(=O)C(=CCC(C)C)C(=O)OCC | 88.2% (inactive) | 93.1% (inactive) | 99.7% (inactive) | 105% (inactive) | 99.5% (inactive) | 98.9% (inactive) | 92.4% (inactive) | 110% (inactive) |
| N#C/C(=C\c1ccccc1Cl)c1cc2ccccc2[nH]1 | 38% (inactive) | 89.1% (inactive) | 101% (inactive) | 89% (inactive) | 36% (inactive) | 87.4% (inactive) | 111% (inactive) | 82.6% (inactive) |
| [2H]C([2H])([2H])Oc1cccc(/C=C/C(=O)/C=C(/C=C/c2cccc(OC([2H])([2H])[2H])c2OC([2H])([2H])[2H])OB(F)F)c1OC([2H])([2H])[2H] | 50.6% (inactive) | 86.2% (inactive) | 57% (inactive) | 46.7% (inactive) | 26.2% (inactive) | 41.5% (inactive) | 122% (inactive) | 92.2% (inactive) |
| CCOC(=O)C(=Cc1ccc(C#N)cc1)C(=O)OCC | 9.64% (active) | 47.3% (inactive) | 8.84% (active) | 0.79% (active) | 12.3% (inactive) | -13.1% (active) | 78.7% (inactive) | 29.8% (inactive) |
| CCCCCCCCn1ccc2cc(NC(=O)CN3CCN(c4nc(C)cc(N5CCCCC5)n4)CC3)ccc21 | 79.6% (inactive) | 83.4% (inactive) | 92.4% (inactive) | 87.6% (inactive) | 70.8% (inactive) | 76% (inactive) | 117% (inactive) | 86.4% (inactive) |
| O=C1/C(=C/c2ccc(F)c(F)c2)CN(C(=O)C(Cl)Cl)C/C1=C\c1ccc(F)c(F)c1 | -46.2% (active) | -98% (active) | -94.8% (active) | -67.6% (active) | -55.2% (active) | -98.9% (active) | -83.4% (active) | -89.2% (active) |
| Cc1[nH]c(C(=O)Nc2nc3ccc(NC(=O)CCN)cc3s2)c(Cl)c1Cl | 54.8% (inactive) | 88.9% (inactive) | 91.3% (inactive) | 43.7% (inactive) | 52.3% (inactive) | 59.9% (inactive) | 96.4% (inactive) | 90.3% (inactive) |
| Cc1ccc(-c2nc3nc(-c4ccc(Br)cc4)nc(N4CCCNCC4)c3o2)cc1 | -8.11% (active) | 99.5% (inactive) | 7.5% (active) | -72.4% (active) | -75.8% (active) | -79.8% (active) | -80.7% (active) | -90.9% (active) |
| CC(=O)Nc1c(I)c(NC(C)=O)c(I)c(C(=O)O)c1I | 96.6% (inactive) and 102% (inactive) | 101% (inactive) and 97.9% (inactive) | 101% (inactive) and 102% (inactive) | 102% (inactive) and 117% (inactive) | 98.6% (inactive) and 96.9% (inactive) | 110% (inactive) and 93% (inactive) | 106% (inactive) | 104% (inactive) and 123% (inactive) |
| O=C1C(c2c[nH]c3ccccc23)=C(c2coc3cc(Br)ccc23)C(=O)N1O | 77.5% (inactive) | 103% (inactive) | 103% (inactive) | 102% (inactive) | 80.6% (inactive) | 96.7% (inactive) | 100% (inactive) | 97.9% (inactive) |
| CCOc1nc(-c2ccccc2)cc2c(O)c(C(=O)N/N=C/c3ccc(N(C)C)cc3)[nH]c(=O)c12 | 218% (inactive) | 125% (inactive) | 118% (inactive) | 97.8% (inactive) | 92.9% (inactive) | 112% (inactive) | -14.8% (active) | 109% (inactive) |
| COc1cc(Nc2nc3ccccc3cc2C(=O)Nc2ccc(F)c(F)c2)cc(OC)c1OC | 9.25% (active) | 55.5% (inactive) | 19.7% (inactive) | 23% (inactive) | 12.8% (inactive) | 6.91% (active) | 45.3% (inactive) | 20% (inactive) |
| O=C(/C=C\c1ccc(Cl)c(Cl)c1)c1ccccc1 | 77.4% (inactive) and 86.9% (inactive) | 103% (inactive) | 70.5% (inactive) and 100% (inactive) | 31.9% (inactive) and 95.1% (inactive) | 18.8% (inactive) and 28.2% (inactive) | 22.7% (inactive) and 62.1% (inactive) | 95.2% (inactive) and 104% (inactive) | 96.6% (inactive) |
| CC[C@H](C)[C@H](NC(=O)[C@H](CCCCN)NC(=O)[C@H](CCCCN)NC(=O)[C@@H](NC(=O)[C@@H](NC(=O)[C@@H](N)Cc1cnc[nH]1)[C@@H](C)CC)[C@@H](C)CC)C(=O)N[C@@H](CCCNC(=N)N)C(=O)N[C@H](C(=O)N[C@@H](Cc1c[nH]c2ccccc12)C(=O)N[C@@H](Cc1ccc(O)cc1)C(=O)N[C@@H](CCCNC(=N)N)C(=O)N[C@@H](CCCCN)C(=O)N[C@@H](C)C(=O)N[C@@H](Cc1c[nH]c2ccccc12)C(=O)N[C@@H](Cc1cnc[nH]1)C(=O)N[C@H](C(=O)N[C@@H](CC(C)C)C(=O)NCC(=O)N[C@@H](CCCCN)C(=O)N[C@H](C(N)=O)C(C)C)C(C)C)[C@@H](C)O | -56.4% (active) | 41.9% (inactive) | 23.6% (inactive) | 44.2% (inactive) | -67.9% (active) | 45.1% (inactive) | 25.7% (inactive) | -11.7% (active) |
| Cc1c(C(=O)OCCCCOC(=O)c2c(C)n(C)c3scc[n+]23)[n+]2ccsc2n1C | 97.1% (inactive) | 110% (inactive) | 109% (inactive) | 125% (inactive) | 100% (inactive) | 107% (inactive) | 115% (inactive) | 118% (inactive) |
| COc1cc(-c2nc(SCCC(C)C)nc(Nc3ccc(F)cc3)c2C#N)cc(OC)c1OC | 65.7% (inactive) | 74.9% (inactive) | 79.4% (inactive) | 80.1% (inactive) | 87% (inactive) | 22% (inactive) | 102% (inactive) | 78.6% (inactive) |
| O=C(NCc1ccc(Cn2c(=O)sn(-c3ccc(Cl)cc3)c2=O)cc1)OCc1ccc2c(Cl)cc(Cl)c(O)c2n1 | 60.2% (inactive) | 60.6% (inactive) | 54.7% (inactive) | 49.3% (inactive) | 50.3% (inactive) | 29.3% (inactive) | 67.9% (inactive) | 23.5% (inactive) |
| O=Nc1c(O)ccc2ccccc12 | 15.5% (inactive) and 76.1% (inactive) | 94.5% (inactive) and 90.8% (inactive) | -83.9% (active) and 116% (inactive) | 27.5% (inactive) and 83.9% (inactive) | 67.8% (inactive) and 78.1% (inactive) | 6.49% (active) and 81% (inactive) | 110% (inactive) and 97.4% (inactive) | 66.8% (inactive) and 109% (inactive) |
| NC1=CC(=O)c2cccnc2C1=O | -34.4% (active) | 9.57% (active) | -95.5% (active) | -80% (active) | -55.5% (active) | -56.4% (active) | 59.9% (inactive) | 58.9% (inactive) |
| CC(Sc1ccccc1)C(=O)O (centres undefined) | 105% (inactive) | 96.5% (inactive) | 96.5% (inactive) | 102% (inactive) | 99.5% (inactive) | 88% (inactive) | 120% (inactive) | 107% (inactive) |
| [2H]C([2H])([2H])Oc1cc(F)ccc1/C=C/C(=O)/C=C(/C=C/c1ccc(F)cc1OC([2H])([2H])[2H])OB(F)F | 33.1% (inactive) | 36.8% (inactive) | 16.5% (inactive) | 22.3% (inactive) | 20.1% (inactive) | -11.1% (active) | 56% (inactive) | 61.6% (inactive) |
| COc1cc(C(=O)c2ccccc2C(=O)O)c(OC)c2c1CCCC2 | 90.9% (inactive) and 95.7% (inactive) | 95.8% (inactive) and 101% (inactive) | 100% (inactive) and 107% (inactive) | 98.2% (inactive) and 106% (inactive) | 97.4% (inactive) and 99.5% (inactive) | 95.6% (inactive) and 95.4% (inactive) | 107% (inactive) and 101% (inactive) | 98.7% (inactive) and 104% (inactive) |
| S=c1nc(CS)[nH]c2ccccc12 | 109% (inactive) | 101% (inactive) | 101% (inactive) | 98.5% (inactive) | 79.6% (inactive) | 100% (inactive) | 110% (inactive) | 100% (inactive) |
